Like-named read-outs stand apart in the source and are kept apart here. Out of some 3,300 compounds screened, about 60 (2%) showed an effect of 50% or more. What follows is part of a selection rich in strong results, with near analogues and random picks from the rest.
Tested on: HCoV-OC43
Design: species or system RD; HTS, protection from HCoV-OC43 induced cell death, luminescent cell viability (CellCounting-Lite 2.0), inhibition rate
Conditions: 10 µM, inhibitor

SMILES | OC43 Inhibition rate (24 h post infection, 1 h compound pre-incubation) | OC43 Inhibition rate (24 h)
O=C1C=CC[C@@H]2[C@H]3CCC[N+]4([O-])CCC[C@@H](CN12)[C@@H]34 (stereo partly drawn) [Oxysophocarpine] |  | -0.3%
CC1(C)OC1COc1c2occc2cc2ccc(=O)oc12 (stereo not drawn) [Oxyimperatorin] |  | 2.8%
COc1cc([C@@H]2c3cc4c(cc3C(=O)[C@H]3COC(=O)[C@H]23)OCO4)cc(OC)c1OC [Podophyllotoxone] |  | 4.4%
COc1cc2ccc(=O)oc2c2ccoc12 [Sphondin] |  | 0.1%
O=C1C([C@@H]2O[C@H](CO)[C@@H](O)[C@H](O)[C@H]2O)=C(O)/C(=C(O)/C=C/c2ccc(O)cc2)C(=O)C1(O)[C@@H]1O[C@H](CO)[C@@H](O)[C@H](O)[C@H]1O (stereo partly drawn) [Hydroxysafflor yellow A] |  | 0.2%
CCC(=O)O[C@H]1[C@H](O[C@@H]2[C@@H](C)[C@H](O[C@H]3C[C@@](C)(OC)[C@@H](O)[C@H](C)O3)[C@@H](C)C(=O)O[C@H](CC)[C@@](C)(O)[C@H](O)[C@@H](C)C(=O)[C@H](C)C[C@@]2(C)O)O[C@H](C)C[C@@H]1N(C)C [Erythromycin estolate, erythromycin estolate] | 99.7% | 
C[C@H]1CCCC(=O)CCC/C=C/c2cc(O)cc(O)c2C(=O)O1 [Zearalenone] |  | 56.4%
CC(C)=CCC[C@H](C(=O)O)[C@H]1CC[C@]2(C)C3=C(CC[C@@]12C)[C@@]1(C)CCC(=O)C(C)(C)[C@H]1CC3 [β-Elemonic acid] |  | -1.4
Cc1c([C@H](C)[C@@H]2NC[C@@H](C)C[C@H]2O)ccc2c1C[C@H]1[C@H]2CC=C2C[C@@H](O[C@@H]3O[C@H](CO)[C@@H](O)[C@H](O)[C@H]3O)CC[C@@]21C [Veratrosine] |  | 5.4%
C[C@@H]1CC[C@@]2(NC1)O[C@H]1C[C@H]3[C@@H]4CC=C5C[C@@H](O[C@@H]6O[C@H](CO)[C@@H](O[C@@H]7O[C@@H](C)[C@H](O)[C@@H](O)[C@H]7O)[C@H](O)[C@H]6O)CC[C@]5(C)[C@H]4CC[C@]3(C)[C@H]1[C@@H]2C [Khasianine] |  | 67.5%
C[C@@H]1CC[C@@]2(OC1)O[C@H]1C[C@H]3[C@@H]4CC=C5C[C@@H](O[C@@H]6O[C@H](CO)[C@@H](O[C@@H]7O[C@@H](C)[C@H](O[C@@H]8O[C@@H](C)[C@H](O)[C@@H](O)[C@H]8O)[C@@H](O)[C@H]7O)[C@H](O)[C@H]6O[C@@H]6O[C@@H](C)[C@H](O)[C@@H](O)[C@H]6O)CC[C@]5(C)[C@H]4CC[C@]3(C)[C@H]1[C@@H]2C [Formosanin C] |  | 5.5%
Oc1c(Br)cccc1Br [2,6-Dibromophenol] |  | 1.1%
C=C(C)[C@@H]1[C@H]2OC(=O)[C@@H]1[C@]1(O)C[C@H]3O[C@]34C(=O)O[C@H]2[C@]14C [Picrotoxinin] |  | 0.5%
Cc1ccc(C=O)cc1 [p-Tolualdehyde] |  | -0.1%
C[C@H]1CCC[C@@H](O)CCCCCc2cc(O)cc(O)c2C(=O)O1 [Beta-Zearalanol] |  | 0

— paper PMC12431657, “Discovery and mechanistic insights of dibenzoylmethane as a broad spectrum inhibitor of coronavirus” (PLOS Pathogens, 2025)
